# Laboratory results as given in paper PMC7862700, “An all-to-all approach to the identification of sequence-specific readers for epigenetic DNA modifications on cytosine”.
# How the values were obtained:
# Test in all cases: DAPPL (digital affinity profiling via proximity ligation, sequencing); 10 mM Tris-HCl pH 7.5, 50 mM NaCl, 1 mM DTT, 4% glycerol, room temperature, 30 min; GST-TFs on glutathione beads, 16-mer random dsDNA library, 0.1% formaldehyde crosslink after washing; high values mean tight binding
# [1] = molecular target: T1, FLI1 (Homo sapiens, UniProt Q01543 1-452); conditions: protein: recombinant; tags: N-terminal GST; dsDNA, one strand shown
# T1 sequence: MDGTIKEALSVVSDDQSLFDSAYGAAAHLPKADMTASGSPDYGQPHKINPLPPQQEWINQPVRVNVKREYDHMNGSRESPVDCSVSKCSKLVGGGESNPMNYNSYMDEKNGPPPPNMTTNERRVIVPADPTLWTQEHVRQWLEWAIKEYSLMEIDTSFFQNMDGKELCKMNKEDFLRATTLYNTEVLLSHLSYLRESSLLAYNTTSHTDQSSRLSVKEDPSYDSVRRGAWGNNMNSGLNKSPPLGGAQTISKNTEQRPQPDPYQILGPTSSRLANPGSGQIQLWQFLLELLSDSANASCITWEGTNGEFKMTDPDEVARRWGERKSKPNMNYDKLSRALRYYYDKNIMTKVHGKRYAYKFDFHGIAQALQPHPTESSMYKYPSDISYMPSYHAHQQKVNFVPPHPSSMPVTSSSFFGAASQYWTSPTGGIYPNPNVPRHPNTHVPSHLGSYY
# In short: (§1)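 GST fusions of human transcription factors were expressed in yeast and captured with glutathione beads. Once given DNA barcodes and pooled alongside a tag-only sample, they were incubated for 30 min at room temperature with 200 nmole of a random double-stranded 16-mer DNA library in Tris/NaCl/DTT/glycerol buffer, then washed, crosslinked (0.1% formaldehyde), proximity-ligated, PCR-amplified and sequenced on an Illumina NextSeq500. The binding signal of each hexamer is its read frequency for a factor divided by its frequency for the tag-only sample.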
# [2] = molecular target: T2, ELK1 (Homo sapiens, UniProt P19419 1-428); conditions: protein: recombinant; tags: N-terminal GST; dsDNA, one strand shown
# T2 sequence: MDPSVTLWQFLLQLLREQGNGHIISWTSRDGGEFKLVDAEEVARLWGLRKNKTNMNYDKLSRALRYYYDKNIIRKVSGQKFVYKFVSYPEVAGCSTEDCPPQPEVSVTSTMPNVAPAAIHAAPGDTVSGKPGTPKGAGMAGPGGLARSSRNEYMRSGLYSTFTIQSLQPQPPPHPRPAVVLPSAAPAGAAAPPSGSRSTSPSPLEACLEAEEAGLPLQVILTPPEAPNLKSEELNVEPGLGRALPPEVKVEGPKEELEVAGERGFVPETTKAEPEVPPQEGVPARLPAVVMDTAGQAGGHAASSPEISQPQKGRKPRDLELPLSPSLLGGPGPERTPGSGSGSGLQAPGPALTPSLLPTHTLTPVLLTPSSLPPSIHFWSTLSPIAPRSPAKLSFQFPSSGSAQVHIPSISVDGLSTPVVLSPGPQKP
# In short: as §1
# [3] = molecular target: T3, GABPA (Homo sapiens, UniProt Q06546 1-454); conditions: protein: recombinant; tags: N-terminal GST; dsDNA, one strand shown
# T3 sequence: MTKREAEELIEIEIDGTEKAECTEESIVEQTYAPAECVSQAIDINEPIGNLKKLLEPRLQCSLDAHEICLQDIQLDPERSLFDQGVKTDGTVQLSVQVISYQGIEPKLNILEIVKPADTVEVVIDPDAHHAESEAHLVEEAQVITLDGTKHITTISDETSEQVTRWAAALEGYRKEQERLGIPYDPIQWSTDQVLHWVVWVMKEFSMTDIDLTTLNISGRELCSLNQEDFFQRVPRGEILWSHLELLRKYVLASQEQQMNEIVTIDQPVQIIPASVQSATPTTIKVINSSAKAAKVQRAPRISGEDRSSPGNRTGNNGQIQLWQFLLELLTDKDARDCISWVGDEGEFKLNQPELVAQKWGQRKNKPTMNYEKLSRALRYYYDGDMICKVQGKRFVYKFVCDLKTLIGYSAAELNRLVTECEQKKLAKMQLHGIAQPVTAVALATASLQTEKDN
# In short: as §1
# [4] = molecular target: T4, ERG (Homo sapiens, UniProt P11308 1-479); conditions: protein: recombinant; tags: N-terminal GST; dsDNA, one strand shown
# T4 sequence: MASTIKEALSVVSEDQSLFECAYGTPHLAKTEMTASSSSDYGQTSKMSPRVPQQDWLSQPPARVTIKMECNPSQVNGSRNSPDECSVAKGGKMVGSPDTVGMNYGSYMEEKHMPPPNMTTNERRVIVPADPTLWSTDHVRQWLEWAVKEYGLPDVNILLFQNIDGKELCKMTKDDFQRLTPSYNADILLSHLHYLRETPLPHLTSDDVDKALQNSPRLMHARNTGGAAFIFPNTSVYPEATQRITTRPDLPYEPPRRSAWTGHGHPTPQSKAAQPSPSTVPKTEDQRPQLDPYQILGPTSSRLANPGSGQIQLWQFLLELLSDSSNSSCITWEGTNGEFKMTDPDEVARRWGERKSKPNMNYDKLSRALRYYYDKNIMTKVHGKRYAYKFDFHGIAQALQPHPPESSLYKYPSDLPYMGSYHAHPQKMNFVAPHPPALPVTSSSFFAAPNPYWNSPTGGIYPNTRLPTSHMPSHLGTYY
# In short: as §1
# [5] = molecular target: ELF1 (Homo sapiens, UniProt P32519 1-619); conditions: protein: recombinant; tags: N-terminal GST; dsDNA, one strand shown
# Chain of ELF1 (P32519 whole entry): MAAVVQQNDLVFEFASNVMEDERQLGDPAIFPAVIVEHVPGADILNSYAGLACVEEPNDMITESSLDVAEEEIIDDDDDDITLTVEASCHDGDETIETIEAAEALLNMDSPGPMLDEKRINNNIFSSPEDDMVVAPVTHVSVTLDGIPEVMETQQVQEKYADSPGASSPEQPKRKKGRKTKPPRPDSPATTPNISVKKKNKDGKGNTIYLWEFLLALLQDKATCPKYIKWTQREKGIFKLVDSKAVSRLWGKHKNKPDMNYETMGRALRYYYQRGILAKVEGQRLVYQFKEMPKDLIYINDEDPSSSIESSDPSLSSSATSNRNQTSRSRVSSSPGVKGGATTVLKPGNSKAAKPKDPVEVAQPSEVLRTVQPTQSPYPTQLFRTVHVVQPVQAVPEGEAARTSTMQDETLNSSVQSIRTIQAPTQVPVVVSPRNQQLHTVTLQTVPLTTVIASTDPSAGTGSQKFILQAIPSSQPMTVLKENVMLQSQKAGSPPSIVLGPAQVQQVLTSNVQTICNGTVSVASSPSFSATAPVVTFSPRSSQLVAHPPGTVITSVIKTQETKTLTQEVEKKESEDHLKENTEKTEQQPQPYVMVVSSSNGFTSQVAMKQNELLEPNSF
# In short: as §1
# [6] = molecular target: T5, EHF (Homo sapiens, UniProt Q9NZC4 1-300); conditions: protein: recombinant; tags: N-terminal GST; dsDNA, one strand shown
# T5 sequence: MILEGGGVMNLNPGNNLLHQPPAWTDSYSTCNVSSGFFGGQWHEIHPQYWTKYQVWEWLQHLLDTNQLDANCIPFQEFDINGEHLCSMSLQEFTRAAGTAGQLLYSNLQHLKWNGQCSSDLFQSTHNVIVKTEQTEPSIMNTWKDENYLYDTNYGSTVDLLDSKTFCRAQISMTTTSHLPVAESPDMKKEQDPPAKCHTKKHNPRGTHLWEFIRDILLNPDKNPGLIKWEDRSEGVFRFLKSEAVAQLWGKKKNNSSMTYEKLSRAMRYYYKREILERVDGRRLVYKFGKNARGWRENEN
# In short: as §1
# [7] = molecular target: SPI1 (Homo sapiens, UniProt P17947 1-270); conditions: protein: recombinant; tags: N-terminal GST; dsDNA, one strand shown
# In short: as §1
# [8] = molecular target: SPIB (Homo sapiens, UniProt Q01892 1-262); conditions: protein: recombinant; tags: N-terminal GST; dsDNA, one strand shown
# Chain of SPIB (Q01892 whole entry): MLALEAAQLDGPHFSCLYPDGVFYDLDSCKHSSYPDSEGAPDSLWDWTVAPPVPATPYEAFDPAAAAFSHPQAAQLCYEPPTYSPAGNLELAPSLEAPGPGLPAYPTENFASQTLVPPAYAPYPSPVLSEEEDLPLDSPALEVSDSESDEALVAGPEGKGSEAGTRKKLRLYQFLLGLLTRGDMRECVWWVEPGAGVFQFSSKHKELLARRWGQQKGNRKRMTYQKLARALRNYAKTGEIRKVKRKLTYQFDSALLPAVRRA
# In short: as §1
# [9] = molecular target: T6, ELK3 (Homo sapiens, UniProt P41970 1-407); conditions: protein: recombinant; tags: N-terminal GST; dsDNA, one strand shown
# T6 sequence: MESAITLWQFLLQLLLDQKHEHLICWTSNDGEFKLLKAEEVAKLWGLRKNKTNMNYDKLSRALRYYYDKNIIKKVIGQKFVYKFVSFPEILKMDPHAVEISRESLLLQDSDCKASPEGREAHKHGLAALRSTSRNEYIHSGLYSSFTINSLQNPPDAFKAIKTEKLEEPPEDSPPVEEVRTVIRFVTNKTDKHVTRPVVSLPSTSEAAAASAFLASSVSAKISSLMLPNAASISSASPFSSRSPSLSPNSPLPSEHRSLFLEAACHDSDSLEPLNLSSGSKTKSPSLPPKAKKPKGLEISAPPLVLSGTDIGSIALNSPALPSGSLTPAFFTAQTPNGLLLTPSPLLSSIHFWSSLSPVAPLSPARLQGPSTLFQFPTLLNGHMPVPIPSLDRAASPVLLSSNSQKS
# In short: as §1
# [10] = molecular target: T7, FEV (Homo sapiens, UniProt Q99581 1-238); conditions: protein: recombinant; tags: N-terminal GST; dsDNA, one strand shown
# T7 sequence: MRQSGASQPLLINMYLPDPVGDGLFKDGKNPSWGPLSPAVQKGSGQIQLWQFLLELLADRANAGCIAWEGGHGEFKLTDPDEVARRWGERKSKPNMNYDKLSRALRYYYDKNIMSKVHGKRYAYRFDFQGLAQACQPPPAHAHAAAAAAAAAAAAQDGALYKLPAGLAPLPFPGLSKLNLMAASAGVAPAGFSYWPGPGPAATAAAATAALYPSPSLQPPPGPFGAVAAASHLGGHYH
# In short: as §1
# [11] = molecular target: ETV5 (Homo sapiens, UniProt P41161 1-510); conditions: protein: recombinant; tags: N-terminal GST; dsDNA, one strand shown
# Chain of ETV5 (P41161 whole entry): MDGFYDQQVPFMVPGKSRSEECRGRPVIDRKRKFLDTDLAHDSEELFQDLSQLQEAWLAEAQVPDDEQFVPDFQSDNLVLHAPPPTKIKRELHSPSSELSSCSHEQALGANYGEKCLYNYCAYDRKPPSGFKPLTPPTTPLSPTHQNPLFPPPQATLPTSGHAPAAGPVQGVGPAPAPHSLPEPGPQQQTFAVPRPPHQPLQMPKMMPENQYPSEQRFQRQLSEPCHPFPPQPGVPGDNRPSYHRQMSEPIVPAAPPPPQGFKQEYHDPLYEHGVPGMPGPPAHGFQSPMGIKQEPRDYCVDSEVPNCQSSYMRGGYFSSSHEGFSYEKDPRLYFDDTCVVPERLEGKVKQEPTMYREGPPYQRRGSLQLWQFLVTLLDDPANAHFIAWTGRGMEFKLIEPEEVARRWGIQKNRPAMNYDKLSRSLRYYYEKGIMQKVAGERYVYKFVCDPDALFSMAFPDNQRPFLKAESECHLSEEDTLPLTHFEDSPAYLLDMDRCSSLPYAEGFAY
# In short: as §1
# [12] = molecular target: HSF1 (Homo sapiens, UniProt Q00613 1-529); conditions: protein: recombinant; tags: N-terminal GST; chain copies: 3; dsDNA, one strand shown
# Chain of HSF1 (Q00613 whole entry): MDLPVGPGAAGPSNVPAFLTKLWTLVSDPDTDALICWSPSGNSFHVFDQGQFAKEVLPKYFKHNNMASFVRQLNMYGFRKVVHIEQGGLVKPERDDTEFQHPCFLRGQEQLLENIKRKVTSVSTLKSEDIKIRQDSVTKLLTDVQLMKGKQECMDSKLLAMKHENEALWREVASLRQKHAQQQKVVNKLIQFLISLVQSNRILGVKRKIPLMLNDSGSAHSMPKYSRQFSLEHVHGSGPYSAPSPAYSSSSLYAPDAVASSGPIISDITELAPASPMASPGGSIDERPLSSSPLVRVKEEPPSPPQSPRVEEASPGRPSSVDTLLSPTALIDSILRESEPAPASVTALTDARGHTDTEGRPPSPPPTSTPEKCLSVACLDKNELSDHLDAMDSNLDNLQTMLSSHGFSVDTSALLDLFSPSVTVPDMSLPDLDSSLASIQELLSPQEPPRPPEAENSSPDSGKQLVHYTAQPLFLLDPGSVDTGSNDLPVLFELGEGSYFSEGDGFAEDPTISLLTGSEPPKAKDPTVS
# In short: as §1
# [13] = molecular target: T8, SPIC (Homo sapiens, UniProt Q8N5J4 1-248); conditions: protein: recombinant; tags: N-terminal GST; dsDNA, one strand shown
# T8 sequence: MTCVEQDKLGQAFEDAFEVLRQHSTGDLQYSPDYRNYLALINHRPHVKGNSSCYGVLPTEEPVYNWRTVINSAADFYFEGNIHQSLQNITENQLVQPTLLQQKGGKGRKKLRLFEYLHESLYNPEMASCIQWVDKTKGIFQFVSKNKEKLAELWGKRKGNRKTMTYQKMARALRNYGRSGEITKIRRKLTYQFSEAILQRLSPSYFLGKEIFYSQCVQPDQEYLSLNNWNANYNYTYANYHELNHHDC
# In short: as §1
# [14] = molecular target: ELF4 (Homo sapiens, UniProt Q99607 1-663); conditions: protein: recombinant; tags: N-terminal GST; dsDNA, one strand shown
# Chain of ELF4 (Q99607 whole entry): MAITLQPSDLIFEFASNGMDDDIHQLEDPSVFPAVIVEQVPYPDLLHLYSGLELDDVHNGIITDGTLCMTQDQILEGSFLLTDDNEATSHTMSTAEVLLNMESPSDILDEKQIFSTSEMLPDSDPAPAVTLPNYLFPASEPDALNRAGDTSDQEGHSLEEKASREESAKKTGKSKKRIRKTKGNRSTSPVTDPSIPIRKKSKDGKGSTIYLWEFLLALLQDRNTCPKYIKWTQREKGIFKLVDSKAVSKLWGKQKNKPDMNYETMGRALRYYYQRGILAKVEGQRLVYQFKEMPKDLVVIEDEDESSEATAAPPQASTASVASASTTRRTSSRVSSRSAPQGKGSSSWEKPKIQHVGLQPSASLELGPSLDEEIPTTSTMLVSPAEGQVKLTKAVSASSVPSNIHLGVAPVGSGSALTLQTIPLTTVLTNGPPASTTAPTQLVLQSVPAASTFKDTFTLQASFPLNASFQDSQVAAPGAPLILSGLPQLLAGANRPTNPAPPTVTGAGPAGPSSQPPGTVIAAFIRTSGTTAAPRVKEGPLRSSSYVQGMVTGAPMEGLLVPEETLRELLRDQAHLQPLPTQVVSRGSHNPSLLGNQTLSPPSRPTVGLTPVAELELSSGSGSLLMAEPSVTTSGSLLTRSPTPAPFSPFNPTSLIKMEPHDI
# In short: as §1
# [15] = molecular target: T9, ELK4 (Homo sapiens, UniProt P28324-2 1-405); conditions: protein: recombinant; tags: N-terminal GST; dsDNA, one strand shown
# T9 sequence: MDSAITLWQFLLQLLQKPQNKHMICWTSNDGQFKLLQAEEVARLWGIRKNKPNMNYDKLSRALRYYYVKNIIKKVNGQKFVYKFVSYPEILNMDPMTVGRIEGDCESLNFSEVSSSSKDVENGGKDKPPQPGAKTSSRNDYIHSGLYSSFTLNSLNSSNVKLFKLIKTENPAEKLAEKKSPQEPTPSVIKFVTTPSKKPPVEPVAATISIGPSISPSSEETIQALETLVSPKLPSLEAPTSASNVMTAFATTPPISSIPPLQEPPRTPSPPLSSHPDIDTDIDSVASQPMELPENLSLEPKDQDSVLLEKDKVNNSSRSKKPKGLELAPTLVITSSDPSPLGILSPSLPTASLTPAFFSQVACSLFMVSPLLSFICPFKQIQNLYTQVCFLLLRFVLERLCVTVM
# In short: as §1
# [16] = molecular target: T10, ETV2 (Homo sapiens, UniProt O00321 1-342); conditions: protein: recombinant; tags: N-terminal GST; dsDNA, one strand shown
# T10 sequence: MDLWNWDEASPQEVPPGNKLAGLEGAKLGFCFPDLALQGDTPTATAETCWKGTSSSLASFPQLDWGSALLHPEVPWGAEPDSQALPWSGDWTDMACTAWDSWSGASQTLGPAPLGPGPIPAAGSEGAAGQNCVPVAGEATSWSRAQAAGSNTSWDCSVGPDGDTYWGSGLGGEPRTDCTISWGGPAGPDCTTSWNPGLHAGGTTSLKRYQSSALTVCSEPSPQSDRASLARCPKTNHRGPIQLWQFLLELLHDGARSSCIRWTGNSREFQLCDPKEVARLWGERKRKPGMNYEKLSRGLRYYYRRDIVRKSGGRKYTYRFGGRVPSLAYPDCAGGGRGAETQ
# In short: as §1
# [17] = molecular target: T11, ELF3 (Homo sapiens, UniProt P78545 1-371); conditions: protein: recombinant; tags: N-terminal GST; dsDNA, one strand shown
# T11 sequence: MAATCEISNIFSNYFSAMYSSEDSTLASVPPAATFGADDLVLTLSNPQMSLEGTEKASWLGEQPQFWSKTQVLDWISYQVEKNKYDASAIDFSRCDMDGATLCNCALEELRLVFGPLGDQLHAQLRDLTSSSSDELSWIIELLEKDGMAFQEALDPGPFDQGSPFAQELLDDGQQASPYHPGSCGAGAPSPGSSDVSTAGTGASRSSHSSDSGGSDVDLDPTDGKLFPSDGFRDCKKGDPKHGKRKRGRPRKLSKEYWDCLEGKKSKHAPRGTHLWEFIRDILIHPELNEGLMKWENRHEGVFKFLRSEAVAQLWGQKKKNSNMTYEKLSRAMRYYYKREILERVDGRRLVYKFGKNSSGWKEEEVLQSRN
# In short: as §1
# [18] = molecular target: CRX (Homo sapiens, UniProt O43186 1-299); conditions: protein: recombinant; tags: N-terminal GST; dsDNA, one strand shown
# Chain of CRX (O43186 whole entry): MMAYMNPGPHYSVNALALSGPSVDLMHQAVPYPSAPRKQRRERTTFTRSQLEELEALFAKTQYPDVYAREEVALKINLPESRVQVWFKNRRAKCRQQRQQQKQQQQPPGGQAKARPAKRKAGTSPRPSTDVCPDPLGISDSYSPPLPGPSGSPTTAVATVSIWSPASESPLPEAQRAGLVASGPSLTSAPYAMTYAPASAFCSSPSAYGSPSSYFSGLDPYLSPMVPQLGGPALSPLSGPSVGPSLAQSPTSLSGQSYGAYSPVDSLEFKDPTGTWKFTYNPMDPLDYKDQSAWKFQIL
# In short: as §1
# [19] = molecular target: ETV1 (Homo sapiens, UniProt P50549 1-477); conditions: protein: recombinant; tags: N-terminal GST; dsDNA, one strand shown
# Chain of ETV1 (P50549 whole entry): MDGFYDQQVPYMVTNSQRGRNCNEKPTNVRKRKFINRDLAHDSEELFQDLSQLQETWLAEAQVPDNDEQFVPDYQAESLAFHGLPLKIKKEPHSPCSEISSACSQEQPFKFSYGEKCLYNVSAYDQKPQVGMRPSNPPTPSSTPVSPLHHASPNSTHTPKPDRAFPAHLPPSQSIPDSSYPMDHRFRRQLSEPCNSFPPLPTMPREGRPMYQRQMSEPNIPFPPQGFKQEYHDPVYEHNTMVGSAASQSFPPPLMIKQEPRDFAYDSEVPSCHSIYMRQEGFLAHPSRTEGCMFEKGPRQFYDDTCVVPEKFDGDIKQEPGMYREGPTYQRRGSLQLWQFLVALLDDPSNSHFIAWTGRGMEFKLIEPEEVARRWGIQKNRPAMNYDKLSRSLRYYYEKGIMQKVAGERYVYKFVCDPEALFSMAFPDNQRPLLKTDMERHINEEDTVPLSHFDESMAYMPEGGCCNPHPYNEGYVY
# In short: as §1
sequence,measurement,setting,value
CAAAAA,binding signal,[1],"1.14 fold enrichment (6-mer frequency, TF over GST control)"
same,binding signal,[2],"1.04 fold enrichment (6-mer frequency, TF over GST control)"
same,binding signal,[3],"1.16 fold enrichment (6-mer frequency, TF over GST control)"
same,binding signal,[4],"1.07 fold enrichment (6-mer frequency, TF over GST control)"
same,binding signal,[5],"1.16 fold enrichment (6-mer frequency, TF over GST control)"
same,binding signal,[6],"1.2 fold enrichment (6-mer frequency, TF over GST control)"
same,binding signal,[7],"1.32 fold enrichment (6-mer frequency, TF over GST control)"
same,binding signal,[8],"1.19 fold enrichment (6-mer frequency, TF over GST control)"
same,binding signal,[9],"1.17 fold enrichment (6-mer frequency, TF over GST control)"
same,binding signal,[10],"1.2 fold enrichment (6-mer frequency, TF over GST control)"
same,binding signal,[11],"1.15 fold enrichment (6-mer frequency, TF over GST control)"
same,binding signal,[12],"1.08 fold enrichment (6-mer frequency, TF over GST control)"
same,binding signal,[13],"1.01 fold enrichment (6-mer frequency, TF over GST control)"
same,binding signal,[14],"1.18 fold enrichment (6-mer frequency, TF over GST control)"
same,binding signal,[15],"1.13 fold enrichment (6-mer frequency, TF over GST control)"
same,binding signal,[16],"1.17 fold enrichment (6-mer frequency, TF over GST control)"
same,binding signal,[17],"1.12 fold enrichment (6-mer frequency, TF over GST control)"
same,binding signal,[18],"1.02 fold enrichment (6-mer frequency, TF over GST control)"
same,binding signal,[19],"1.22 fold enrichment (6-mer frequency, TF over GST control)"
